# According to ChEMBL document CHEMBL4513216, “Probing the Open Global Health Chemical Diversity Library for Multistage-Active Starting Points for Next-Generation Antimalarials” (ACS Infect Dis, 2020):
# Out of some 65,000 compounds screened, about 2,100 (3.2%) showed an effect of 50% or more. The median lay at about -52%. The full list was thinned out, with strong results kept by preference.
# Test system: Plasmodium falciparum
# Test: Screen against P. falciparum Asexual Blood Stage (ABS), at 5uM
# Type: functional, Dd2
# Details: tested at 5 uM
row,Structure (SMILES),INHIBITION [%]
1,Cc1cc(CNC(=O)NCC(O)c2cccc(C(F)(F)F)c2)no1 (stereo not drawn),-34.1
2,Clc1ccc(CN2CCc3c(ncn3C3CC3)C2)c2ncccc12,30.3
3,COC(=O)CN(C(=O)c1cc(C)c(F)cc1F)c1cccc(C)n1,-97.6
4,COc1ccc(CN2CCc3ncnc(OC(C)C)c3CC2)cc1,63.6
5,Cc1ccc(CN2CCn3c(CNS(C)(=O)=O)nnc3C2)s1,-30.1
6,O=C(NCc1ccco1)[C@@H]1CCO[C@@H]2CCN(CC3CC3)C[C@@H]21,-37.9
7,CCOCc1nc2c(c(N(C)Cc3nonc3C)n1)CCNCC2,47.4
8,COCCO[C@H]1CCN(Cc2cccnc2)[C@H]1Cc1cccnc1,3.22
9,CS(=O)(=O)Nc1ccn(Cc2ccc(Cl)cc2)n1,-58.2
10,N#Cc1ccc(C(=O)N2CCC(c3ncc[nH]3)CC2)cn1,-111
11,NC(=O)c1ccc(CN2C(=O)C3(CCNCC3)Nc3ccccc32)cc1,-3.53
12,O=C(c1ccc2[nH]ccc2c1)N1CCCSCC1CN1CCCC1 (stereo not drawn),21.3
13,Cc1nnc(NCc2cccnc2OCC(F)(F)F)c(C#N)c1C,-46.2
14,Cc1nn(C)c(N2CCOCC2)c1CNC1CCc2cc(F)ccc21 (stereo not drawn),40.1
15,COCCn1cncc1CN1CCCC(C(=O)Cc2ccccc2)C1 (stereo not drawn),-43.6
16,CN(C)C(=O)C1(Oc2ccc(Cl)cc2)CCNCC1,49.2
17,Cc1nc(CN2CCc3nc(NC(C)C)nc(C)c3C2)cs1,-19.1
18,CS(=O)(=O)N1CCC(c2ccncn2)CC1,-94.7
19,COCCN1C[C@@H]2CN(c3ncc(F)cn3)C[C@@H]2C1=O,-65.7
20,CC1=Nc2c(c(=O)[nH]n2C(C)C)C(c2ccc3nccnc3c2)S1 (stereo not drawn),-82.6
21,O=C(c1cscn1)N1CCCC2(CCN2Cc2cccc(F)c2)C1 (stereo not drawn),26.8
22,CN(C)c1ccc(C(=O)N(CCO)CC2CC2)c(F)c1,-93.3

row,Structure (SMILES),INHIBITION [%]
1,Cc1cc(C)n(C2CN(CC(=O)N(C)Cc3ccsc3)C2)n1,26.5
2,CC(=O)N1CCO[C@@H]2CN(Cc3ccccc3F)C[C@@H]2C1,-77.7
3,CC(C)[C@@H]1CN(CCOc2ccccc2)C[C@H]1NS(=O)(=O)N(C)C,40.3
4,CC(C)(C)CC(=O)NCCn1nc(C2CCNC2)c2cccnc21 (stereo not drawn),-134
5,Cc1nnc(Nc2cccc(C3CCN(Cc4ncc[nH]4)CC3)n2)s1,31.6
6,CCS(=O)(=O)CCNc1nc(C2CCCC2)nc2c1cnn2C,-115
7,Cc1nc(NCc2ccccn2)c2c(n1)c(C)nn2C,-26.7
8,CC(=O)N1CCN(CC(C)(O)c2cccc(C(F)(F)F)c2)CC1 (stereo not drawn),-10.4
9,Cc1ccc(C2CCCN2CC(=O)N(CCC#N)c2ccccc2)cc1 (stereo not drawn),62.4
10,O=S(=O)(c1cccc(Cl)c1)N1CCCC(Cn2cncn2)C1 (stereo not drawn),-36.3
11,Cc1ccsc1-c1cccc(-c2ccn(CC3CCNC3)n2)c1 (stereo not drawn),61.7
12,Cc1ccc2c(c1)C(NCc1nnc3n1CCCCC3)CCCO2 (stereo not drawn),-74.6
13,CC(NCc1cccs1)c1ccc(OCc2nccn2C)cc1 (stereo not drawn),-50.1
14,COc1ccc(CNCC2CC2)cc1F,-75.5
15,Cc1ccc(CN2CCOC3(CCCN(c4cccc(F)c4)C3)C2)o1 (stereo not drawn),51.6
16,CCOc1ccc(Cl)c(C(=O)NCCC(=O)Nc2ccccn2)n1,31.1
17,COc1ccc(F)cc1CN1CCCC(c2cc(C(N)=O)[nH]n2)C1 (stereo not drawn),-14.1
18,CN(CCc1ccncc1)Cc1nccn1Cc1ccccc1,42.2
19,Cc1noc(C)c1CNCC1CCN(CC(O)c2ccccc2)CC1 (stereo not drawn),43.4
20,COCC1c2nnn(C)c2CCN1C(=O)COc1ccccc1OC (stereo not drawn),-85.8
21,Cc1cc(C)c2cc(CNCc3cccnc3)c3nn(C)c(=O)n3c2c1,31.5
22,Cc1cc(N2CCC(N(C)C(=O)c3ccc(C#N)cc3)CC2)nc(C)n1,-6.47

row,Structure (SMILES),INHIBITION [%]
1,COc1c(CNCc2ccccc2Cn2cccn2)c(C)nn1C,57.4
2,CCN(Cc1ccccc1)C(=O)CCN1CC(O)C1,-76.9
3,Cc1cc(C)c(Cn2cncn2)cc1CN1CCC(CN)C1 (stereo not drawn),69
4,CC(NC(=O)NCCCn1cncn1)c1ccc(F)cc1 (stereo not drawn),20.8
5,CC(C)c1nn(C)c(N(C)C)c1CNC1CCc2cc(F)ccc21 (stereo not drawn),0.843
6,CCOCc1nn(CC2CC2)c2c1CN(Cc1cccs1)CC2,-70.5
7,CCn1nccc1CN(C)C(=O)Cn1nc(C)cc1C,-52.5
8,Cc1ccc(C(=O)N2CCCN(Cc3cccs3)CC2)n1C,55.6
9,NCC(c1ccccc1)N1CCc2sccc2C1 (stereo not drawn),57.9
10,COc1cc(N2CCCC3(CCN(c4cccnc4)C3=O)C2)ncn1 (stereo not drawn),-14.1
11,Cc1noc(C)c1CN1CCC2(CCN(Cc3cccc(F)c3)CC2)C1,67.9
12,CC(C)OCCC(=O)NCC(O)c1c(F)cccc1F (stereo not drawn),-37.7
13,COCc1ccccc1CNCc1c(C(C)C)nn(C)c1N(C)C,59.4
14,CN(C)c1ncc(I)c(C2CCCN2C)n1 (stereo not drawn),20.7
15,CCN(CC)S(=O)(=O)N1CC[C@H](c2ccccc2)[C@@H]2[C@H]1CCCCN2C,41.2
16,c1ncc(Nc2nccc(C3CCCCN3CC3CCCCC3)n2)cn1 (stereo not drawn),52
17,Cc1cccc(CSc2ncc(Br)c(C(=O)O)n2)c1,-52.3
18,O=c1[nH]c(-c2ccncc2)ncc1-c1ccnc(NC2CCCCC2)n1,-61.7
19,CC(C)c1n[nH]c(C(=O)Nc2ccncc2)c1Br,-163
20,c1ccc(OCC2CC2)c(CNC2CCc3ncnn3C2)c1 (stereo not drawn),51.2
21,CCS(=O)(=O)N1CCC2(CCN(Cc3cccc(OC)c3)CC2)CC1,68.4
22,Cc1cc(C[C@@H]2CCC[C@H]2NCc2cccc(F)c2F)on1,-58.5

row,Structure (SMILES),INHIBITION [%]
1,Cc1cc(-c2nn(C)c(Cl)c2CN2CC[C@H](CO)[C@@H](O)C2)no1,-69.4
2,O=C(CCn1ccc2cc(Br)ccc21)NC[C@@H]1CCCN2CCCC[C@H]12,67.1
3,COc1c(CNC2CCc3cc(F)ccc32)c(C(C)C)nn1C (stereo not drawn),59.7
4,Cc1nn(C)cc1S(=O)(=O)NCC(c1ccccc1)N1CCCCCC1 (stereo not drawn),12.9
5,Cc1ccccc1OCC1CCCN(c2cc(N)nc(N)n2)C1 (stereo not drawn),44.5
6,Cc1cc(C(=O)N2CCC(N3CCNC3=O)CC2)nn1C(C)(C)C,-59.8
7,CNc1cc(C)nc(N2C[C@@H](C(=O)O)[C@H](C3CC3)C2)n1,-75.5
8,CN(C)CCCn1ccc(-c2cccc(-c3cncnc3)c2)n1,14.5
9,Cc1ccccc1OCC1CCCN(C(=O)CNC(=O)N(C)C)C1 (stereo not drawn),-158
10,Cc1cnn(CC(C)NCc2nc(-c3cccs3)no2)c1 (stereo not drawn),-73.4
11,CCc1nnc2n1CCN(CC(O)c1ccc3c(c1)OCCO3)C2 (stereo not drawn),66.3
12,CCc1ccc(CN2CCc3c(nnn3C)C2COC)cc1 (stereo not drawn),-44.1
13,O=C(NCCN1CCCC1)c1cc2c(s1)CCN2C(=O)c1ccccc1,-40.6
14,COCCN1CCO[C@H]2CN(C(=O)c3cccs3)C[C@H]21,-92.4
15,N#Cc1cccnc1NCCc1cc(F)cc2c1OCOC2,-127
16,NC(=O)C(NC1CCN(CC2CCCCC2)CC1)c1ccccc1 (stereo not drawn),-75
17,CN(C)Cc1nnc(C2CCCN(c3nccc4ccccc34)C2)n1C (stereo not drawn),-10.1
18,COCC1CN(S(=O)(=O)Cc2ccccc2)Cc2c1cnn2C (stereo not drawn),-54.3
19,CC(C)C(=O)NC1CCCN(C(=O)c2ccc(O)c(Cl)c2)C1 (stereo not drawn),-84
20,OC(CNc1nc(C2CCCC2)nc2c1CCNCC2)C(F)(F)F (stereo not drawn),64.6
21,Cc1cc(CN(C)Cc2csc(-c3cccs3)n2)n[nH]1,-130
22,CCCC(=O)N1CC[C@@H]2[C@H](CC1)N(Cc1cccc(C)n1)CCS2(=O)=O,-82

row,Structure (SMILES),INHIBITION [%]
1,CC(C)c1nn(C)c(N(C)C)c1CNCc1cccnc1N(C)C,21
2,O=C(CCn1cccn1)N1CCN(CC(F)F)CC1,-177
3,Cn1ccnc1CN1CCCC1CCc1ccccc1 (stereo not drawn),37.6
4,COc1cccc(OCCNS(=O)(=O)Cc2ccccc2)c1,-91.8
5,CC(C)Oc1ccc(C(=O)N2CCCCC2Cn2cccn2)cn1 (stereo not drawn),64.8
6,Cn1ccnc1CN1CCC2(COCCN(Cc3ccsc3)C2)C1 (stereo not drawn),52
7,CS(=O)(=O)CCNC(=O)c1ccc(-c2ccco2)[nH]c1=O,-78.3
8,COC1CCN(CCNC(=O)NC(C)c2cccc(Cl)c2)CC1 (stereo not drawn),23.9
9,c1cncc(COCc2n[nH]c3c2CN(Cc2ccco2)C3)c1,-89.3
10,Cc1cnc(CN2CCN(c3nc(C)cs3)C(C)C2)cn1 (stereo not drawn),-48.9
11,CN1CCN(C[C@H]2CC[C@@H](Cc3ccc4c(c3)OCO4)O2)CC1,-28.1
12,CCS(=O)(=O)NCCNCc1ccc(Cl)c2cccnc12,61.5
13,Cc1cc(C(=O)N2CCc3nc(N4CCOCC4)nc(C)c3C2)c(C)o1,-39.6
14,CN(C)C(=O)CN1C(=O)CCC12CCN(Cc1ccc(F)cc1)CC2,-99.9
15,c1ccc(CN2CCC3(CC2)CN(c2ccccn2)CCO3)nc1,-67.1
16,COc1ccc(F)c(CN2CC(=O)N(c3ccccc3C)CC2C)c1 (stereo not drawn),9.59
17,COCCC(=O)NC1CCN(CC2(c3cccc(F)c3)CCCC2)CC1,69.1
18,CCN1CCCC(O)(c2nc(C)c(CCOc3ccccc3Cl)s2)CC1 (stereo not drawn),21
19,COc1ccc2ccccc2c1CNCC1CCS(=O)(=O)C1 (stereo not drawn),67.4
20,COc1ccc2nnc(CCCC(=O)NCc3ccccc3OC)n2n1,-64.6
